Laboratory results reported in PubChem BioAssay (NCI).
Compounds without any hit were thinned out: in the full panel of roughly 83,000, 20% have a hit.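 Testing used 96-well plates and a 48-hour single-concentration exposure. Example: -40 means 40% of the starting cells died.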 A number with no mark means an inactive call. Active and inactive are the calls of the source. How the source made its calls: active means growth percent below 10; inactive means the rest.

What follows are compounds tested on MDA-MB-468 breast (assay: NCI-60 one-dose screen, 48 h (100 = growth as untreated, 0 = no growth, -100 = all killed)). Details: 10 µM unless noted.
For `Oc1ccccc1-c1nc2ccccn2c1NCCN1CCOCC1`, the growth was 109%. With `COc1ccc(-n2ncc3c2ccc2cc(S(=O)(=O)c4ccccc4)c(=O)n(C)c23)cc1` the growth was 94.5%. `NC(=O)c1cc(Br)cc(Br)c1NS(=O)(=O)c1ccccc1` gave a growth of 106%. `COc1cnc2c(c1)C(=O)c1c-2n(CCCN2CCOCC2)c(=O)c2cc(Cl)ccc12` was tested, and the growth was -1.98% (active). `COc1ccccc1C(=O)/C=C/c1cc2cccc(OC)c2[nH]c1=O` was tested, and the growth was -43.9% (active). In the case of `C=C1C(=O)O[C@H]2[C@H]1CC/C(COC(=O)c1cc3cc(Cl)ccc3[nH]1)=C\CC[C@@]1(C)O[C@@H]21`, the growth was -59.6% (active). With `CNC(=O)c1ccc(Nc2ncc(C(F)(F)F)c(NCc3nccnc3N(C)S(C)(=O)=O)n2)cc1` the growth was -50.1% (active). `Clc1cc2c(nn1)Nc1ccccc1S2` was tested, and the growth was 96.9%. `COc1cc(CN(c2ccc(Cl)cc2)C2OC(=O)c3ccccc32)cc(OC)c1OC` (configuration not stated) showed a growth of 16.8%. Work on `CCOC(=O)C1=NN(c2ccccc2)C(=O)/C1=C\N1C(=O)CC(=O)NC1=S` yielded a growth of 114%. `O=C(Nc1ccc(Cl)cc1F)c1cc(Cl)ccc1O` was tested, and the growth was -20.2% (active). For `CCCCOc1nc2c(C)cccc2cc1C1CNC(=O)c2ccccc2N1` (configuration not stated), the growth was 51.6%.
